Records with an inconclusive call do not appear. Unmarked numbers belong to inactive results. Calls of active or inactive are those of the source. Calls follow the shape of the dose curve; as a rule, active = well fitted cell-killing curve with a large enough effect; inconclusive = small, poorly fitted or top-dose-only effect, or effect the other way; inactive = no such curve, though single readings can be large or run the other way.

We go through 33 compounds from PubChem BioAssay AID1345085 (National Center for Advancing Translational Sciences (NCATS), 2018).
% is scaled to controls: 0 for no effect and ±100 for the full control effect; potency is read from the fitted curve at half-maximal effect.

For this assay, the system named is SKOV3. As to the kind of experiment: Confirmatory qHTS for gynecologic anti-cancer compounds from libraries of approved drugs and bioactive compounds. Also: nearly all actives have a fitted effect of over 55% in size. The conditions noted are these: gynecologic cancer cell panel viability, ATPlite luminescence, 48 h; series mostly up to 57.6 µM. In short, it runs like this: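 ATP-based luminescent viability (ATPlite) after 48 h drug treatment at 37 °C, 5% CO2, across 57.5 uM–0.977 nM in 1:3 steps. Cells seeded at 1,000 per well 16 h beforehand; IC50 values computed, HEK 293T as selectivity control.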
For orientation: In qHTS, concentration-response curves come from the screen itself.
Turning to `COc1ccc(CCC(=O)c2c(O)cc(O[C@@H]3O[C@H](CO)[C@@H](O)[C@H](O)[C@H]3O[C@@H]3O[C@@H](C)[C@H](O)[C@@H](O)[C@H]3O)cc2O)cc1O`, the Potency entry is “inactive”.

Consider `NC(=O)c1cnc(-c2ccc(C3(N)CCC3)cc2)c(-c2ccccc2)c1`, for which the Potency was 9.68 µM (active).

Turning to `Cc1ccc(C(=O)Nc2ccc(CN3CCN(C)CC3)c(C(F)(F)F)c2)cc1C#Cc1cnc2cccnn12`, the Potency is 12.2 µM (active).

On to `CNC(=O)c1ccccc1Sc1ccc2c(/C=C/c3ccccn3)n[nH]c2c1`, for which the Potency was 19.3 µM (active).

With `Nc1ccccc1NC(=O)c1ccc(CNc2nccc(-c3cccnc3)n2)cc1`, the Potency was 0.432 µM (active).

Regarding `CCN1CCN(Cc2ccc(-c3cc4c(NC(C)c5ccccc5)ncnc4[nH]3)cc2)CC1` (stereo not drawn), the Potency is 17.2 µM (active).

As for `O=C1Cc2cc(CCN3CCN(c4nsc5ccccc45)CC3)c(Cl)cc2N1`, the Potency entry was “inactive”.

With `COc1cc(N2CCC(N3CCN(C)CC3)CC2)ccc1Nc1ncc(Cl)c(Nc2ccccc2S(=O)(=O)C(C)C)n1`, the Potency was 19.3 µM (active).

Take `CCCC(=O)O[C@]1(C(=O)CCl)[C@@H](C)C[C@H]2[C@@H]3CCC4=CC(=O)C=C[C@]4(C)[C@@]3(F)C(=O)C[C@@]21C`: the Potency entry is “inactive”.

Consider `O=C(c1ccc(F)c(F)c1Nc1ccc(I)cc1F)N1CC(O)([C@@H]2CCCCN2)C1`, for which the Potency was 6.11 µM (active).

As to `CN(C)C1CCN(C(=O)c2ccc(NC(=O)Nc3nc(N4CCOCC4)nc(N4CCOCC4)n3)cc2)CC1`, the Potency was 0.109 µM (active).

On to `COc1cccc2c1C(=O)c1c(O)c3c(c(O)c1C2=O)C[C@@](O)(C(=O)CO)C[C@@H]3O[C@H]1C[C@H](N)[C@H](O)[C@H](C)O1`, for which the Potency was 0.432 µM (active).

Turning to `Cc1cc(C(=O)N2CCN(c3cccc(Cl)c3)CC2)n(-c2ccccc2)n1`, the Potency was 0.544 µM (active).

Take `COc1ccc(-c2cc3nccn3c(Nc3ncccc3C(N)=O)n2)cc1OC`: the Potency entry is “inactive”.

On to `Cc1cnc(CNC(=O)c2c(=O)c3ccc(N4CCCN(C)CC4)nc3n3c2sc2ccccc23)cn1`, for which the activity change, negative = viability loss is 5.48% [at 10.7 µM].

Consider `COc1cc2c(c(OC)c1OC)-c1ccc(OC)c(=O)cc1[C@@H](NC(C)=O)CC2`, for which the Potency result was “inactive”.

Turning to `Cc1nc(Nc2ncc(C(=O)Nc3c(C)cccc3Cl)s2)cc(N2CCN(CCO)CC2)n1`, the Potency is 21.7 µM (active).

`COc1ccc(OC)c(-c2nnc3ccc(-c4ccc(OC)c(O[C@@H]5CCOC5)c4)nn23)c1`: the Potency entry is “inactive”.

For the compound `O=C(Nc1cn[nH]c1-c1nc2ccc(CN3CCOCC3)cc2[nH]1)NC1CC1`, the Potency is 7.69 µM (active).

As for `CC(=O)c1cnc2ccc(-c3cc(Cl)c(O)c(Cl)c3)nc2c1NC1CCC(CN(C)C)CC1` (stereo not drawn), the Potency was 0.498 µM (active).

In the case of `Cn1c(=O)c(F)c(Nc2ccc(I)cc2F)c2c(=O)n(CC(O)CO)cnc21` (stereo not drawn), the Potency was 0.485 µM (active).

Turning to `Cc1csc(NC(=O)c2sc3nc4c(c(C(F)(F)F)c3c2N)CCC4)n1`, the Potency is 1.53 µM (active).

For `CC(C)Nc1cc(-c2c[nH]c(C(=O)N[C@H](CO)c3cccc(Cl)c3)c2)c(Cl)cn1`, the Potency result was “inactive”.

As to `COc1cc(N2CCC(N(C)C)CC2)ccc1Nc1ncc(Cl)c(Nc2ccccc2P(C)(C)=O)n1`, the Potency was 6.11 µM (active).

As for `CCCCN(CCCC)CC(O)c1cc(Cl)cc2c1-c1ccc(Cl)cc1/C2=C/c1ccc(Cl)cc1` (stereo not drawn), the Potency result was “inactive”.

On to `CCS(=O)(=O)N1CCN(c2ccc(Nc3ncc(C(N)=O)c(NC4CC4)n3)cc2)CC1`, for which the Potency is 15.3 µM (active).

Turning to `CN(C)CC/C=C1\c2ccccc2COc2ccccc21`, the Potency result was “inactive”.

`O=C1c2c(O)ccc(O)c2C(=O)c2c(NCCNCCO)ccc(NCCNCCO)c21`: the Potency is 0.544 µM (active).

Take `Cc1nc(N)ncc1-c1nc(N2CCOCC2)c2sc(C(C)(C)O)cc2n1`: the Potency is 0.432 µM (active).

Regarding `CN(C)C/C=C/C(=O)Nc1cc2c(Nc3ccc(F)c(Cl)c3)ncnc2cc1OC1CCOC1` (stereo not drawn), the Potency result was “inactive”.

On to `O=C(O)C1(Cc2cccc(Nc3nccs3)n2)CCC(Oc2cccc(Cl)c2F)CC1` (stereo not drawn), for which the Potency result is “inactive”.

With `CCN1CCN(Cc2ccc(Nc3ncc(F)c(-c4cc(F)c5nc(C)n(C(C)C)c5c4)n3)nc2)CC1`, the Potency result is “inactive”.

`Cc1ccc(C(=O)Nc2cccc(C(F)(F)F)c2)cc1-c1ccc2nc(NCCN3CCOCC3)ncc2c1`: the Potency is 12.2 µM (active).
